From PubChem BioAssay come the findings set out here.

Experiment [1] in a line: inhibitors of TNFa-induced NFkB p65 translocation, primary screen, imaging, HUVEC, MLSMR starter and 10KST1 sets (AID 438;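 active = inhibition above 20% together with a positive visual image hit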;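 note: compound added about 3h40 before a 20 min TNFalpha stimulation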;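 for inhibition: signal is the nuclear over cytoplasmic p65 intensity ratio per well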). The following applies: HUVEC TNFa-induced p65 nuclear translocation; cell count: measured here: nuclei count (cytotoxicity indicator), at 2.08 µM; inhibition: at 2 µM, stronger effect = higher value, 0% TNFa-plus-vehicle, 100% no-TNFa wells.
Experiment [2] can be described thus: reduction of polyQ htt aggregates in cells – imaging, exon1htt(103Q)mCFP cells, high-content imaging, primary screen (AID 483;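 active = visual image review flags a hit and inhibition of aggregation exceeds 20%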;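 note: compound exposure lasted 3 days before fixation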;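 for nuclei count: percent of the per-plate median nuclei count of sample wells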). The following applies: exon1htt(103Q)mCFP cell line, aggregate imaging, at 2 µM; inhibition of aggregation: stronger effect = higher value; nuclei count: measured here: cell count, toxicity.
The nature of experiment [3]: endothelial E-selectin expression blockers – imaging, HUVEC, immunofluorescence, MLSMR starter and 10KST1 sets, primary screen (AID 487;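 active = visually confirmed hit in the image check and inhibition above 20%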;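 for inhibition: signal is fraction of cell area covered by stained E-selectin grains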;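 for nuclei count: 100% = median nuclei count of all wells on the same plate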). The following applies: HUVEC TNFalpha-induced E-selectin immunofluorescence imaging, at 2 µM; inhibition: stronger effect = higher value; nuclei count: measured here: cell number, toxicity.
The target of experiment [4] is Voltage-gated potassium channel subunit beta-2 (Rattus norvegicus) (UniProt P62483). In words: inhibitors of rat Kvbeta2 reductase activity – biochemical, NADPH fluorescence, primary screen (AID 622;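 active = fluorescence slope higher than the sample average by over 3 SD, cut at about -0.22 in these data, passing the limit was not always enough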;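 note: slope of raw intensity against log time taken from 70 to 1610 s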). Conditions: recombinant KvBeta, 4-cyanobenzaldehyde reduction, at 10 µM, stronger effect = higher value.
Chain of Voltage-gated potassium channel subunit beta-2 (Rattus norvegicus) (P62483 whole entry, looked up): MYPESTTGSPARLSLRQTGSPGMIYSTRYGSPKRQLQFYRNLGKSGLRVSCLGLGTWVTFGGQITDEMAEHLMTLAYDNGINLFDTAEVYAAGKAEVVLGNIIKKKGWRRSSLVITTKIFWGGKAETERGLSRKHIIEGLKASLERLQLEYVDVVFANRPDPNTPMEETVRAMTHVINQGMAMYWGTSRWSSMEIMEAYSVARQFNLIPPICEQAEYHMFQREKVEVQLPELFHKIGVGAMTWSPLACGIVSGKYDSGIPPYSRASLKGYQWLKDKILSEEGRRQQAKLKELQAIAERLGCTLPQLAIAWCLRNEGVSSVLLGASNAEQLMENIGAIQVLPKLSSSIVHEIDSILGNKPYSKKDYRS
Experiment [5] has the same target. Put plainly: enhancers of rat Kvbeta2 NADPH turnover – biochemical, NADPH fluorescence, primary screen (AID 623;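 active = NADPH fluorescence slope more negative than the mean of all samples by about 3 SD, 99.7% confidence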;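 note: fluorescence intensity change per second fitted from 20 to 320 s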). Conditions: Recombinant KvBeta, NADPH fluorescence decrease slope, 10 min; at 10 µM; stronger effect = lower value.
Experiment [6] has as its target Alpha-2C adrenergic receptor (Homo sapiens) (UniProt P18825). In words: compounds altering alpha2C-coupled GIRK flux – cell-based, HEK293 alpha2C/GIRK1/2, thallium flux, primary screen (AID 624).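 Note: slope of fluorescence ratio to pre-addition baseline per second over 15 to 24 s.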 Conditions: thallium flux BTC fluorescence, at 10 µM, actives lie on both sides.
Experiment [7] in a line: blockers of RIG-like receptor reporter activation – cell-based, Sendai virus stimulus, luciferase, 10K MLSCN set, TLR/RLR signaling modifier project, primary screen (AID 602276;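 active = inhibition at or above 50% at 10 µM; inactive = inhibition below 50%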;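 note: firefly luciferase from ISG56 promoter only with Renilla not read in this screen; 0% = Sendai virus plus DMSO and 100% = medium plus DMSO without virus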). Conditions: HEK293 RL24 IRF3 luciferase reporter, at 10 µM, stronger effect = higher value.
Experiment [8] can be described thus: TLR3 IRF3 reporter activation blockers – cell-based, poly I:C stimulus, luciferase, 10K MLSCN set, primary screen (AID 602277;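 active = inhibition of the reporter signal at or above 50%; inactive = inhibition below 50%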). Conditions: HEK293-TLR3 RL24 IRF3 luciferase reporter, at 10 µM, stronger effect = higher value.

Structures are written as SMILES. Active and inactive are the calls of the source.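 Rule for the calls, unless noted: active = fluorescence slope after compound addition differing from the mean of all screened samples at 99.7% confidence, in either direction; inactive = the rest.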

Chain of Alpha-2C adrenergic receptor (Homo sapiens) (P18825 whole entry, looked up): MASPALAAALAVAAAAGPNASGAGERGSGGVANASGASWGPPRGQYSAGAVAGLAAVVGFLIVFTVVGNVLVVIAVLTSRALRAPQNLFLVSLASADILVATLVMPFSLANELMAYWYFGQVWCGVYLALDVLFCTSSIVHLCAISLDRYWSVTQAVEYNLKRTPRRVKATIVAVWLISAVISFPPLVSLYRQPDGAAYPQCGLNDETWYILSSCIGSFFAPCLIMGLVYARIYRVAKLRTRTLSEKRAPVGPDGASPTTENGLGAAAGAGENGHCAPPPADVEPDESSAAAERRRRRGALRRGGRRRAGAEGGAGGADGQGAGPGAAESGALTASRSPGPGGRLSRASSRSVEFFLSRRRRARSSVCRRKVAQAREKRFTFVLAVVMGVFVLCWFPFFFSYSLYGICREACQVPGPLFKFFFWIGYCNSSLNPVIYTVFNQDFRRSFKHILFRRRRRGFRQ

As to `Cc1nc(CCNC(=O)c2ccccc2)cs1`, the cell count in experiment [1] worked out at 347. The inhibition was -6% (inactive) in experiment [1], -51.1% (inactive) in experiment [3], 9.26% (inactive) in experiment [7] and -2.39% (inactive) in experiment [8]. The inhibition of aggregation in experiment [2] was 4.7% (inactive). Besides, the nuclei count is 102% in experiment [2] and 127% in experiment [3]. The fluorescence slope in experiment [4] is -0.486 (inactive). In experiment [5], the NADPH fluorescence slope was 9.5e-06 (inactive). In addition, the slope in experiment [6] is 0.00492 (inactive).
As for `CCOC(=O)c1c(C)oc2c1c1c(c3ccccc32)OCN(Cc2cccnc2)C1`, the cell count in experiment [1] is 499. The inhibition in experiment [1] is -2.1% (inactive); in experiment [3], -8.4% (inactive); in experiment [7], -1.25% (inactive); in experiment [8], 15.3% (inactive). Further, in experiment [2], the inhibition of aggregation was 8.8% (inactive). Moreover, the nuclei count in experiment [2] worked out at 100%; in experiment [3] it was 104%. In addition, in experiment [4], the fluorescence slope was -0.367 (inactive). Besides, the NADPH fluorescence slope in experiment [5] was 1.6e-05 (inactive). The slope in experiment [6] is 0.00433 (inactive).
For `O=S1(=O)N=C(Nc2nc3c(s2)CCCC3)c2ccccc21`, the cell count in experiment [1] is 319. Moreover, the inhibition in experiment [1] is -4.2% (inactive); in experiment [3] it was -33.1% (inactive); in experiment [7] it was -62.5% (inactive); in experiment [8], -97.7% (inactive). Moreover, in experiment [2], the inhibition of aggregation is 5% (inactive). In addition, the figures for the nuclei count in experiment [2] and in experiment [3] were 102% and 111%, respectively. Besides, in experiment [4], the fluorescence slope is -0.468 (inactive). For the same molecule, in experiment [5], the NADPH fluorescence slope is 5.2e-05 (inactive). The slope in experiment [6] was 0.00562 (inactive).
For the molecule `CCN=C1SC(CC(=O)Nc2ccccc2)C(=O)N1CC` (centres undefined), the cell count in experiment [1] amounted to 265. Further, the inhibition in experiment [1] was 3.4% (inactive); in experiment [3], -95.4% (inactive); in experiment [7], 8.21% (inactive); in experiment [8] it was 30% (inactive). Also, the inhibition of aggregation in experiment [2] is 26.6% (inactive). Moreover, the nuclei count in experiment [2] was determined as 92%; in experiment [3], 109%. The fluorescence slope in experiment [4] is -0.341 (inactive). Also, the NADPH fluorescence slope in experiment [5] was -1.1e-05 (inactive). Also, in experiment [6], the slope is 0.00797 (inactive).
Turning to `Cn1c(=O)c2c(nc(NCCCO)n2C/C=C/c2ccccc2)n(C)c1=O`, the cell count in experiment [1] was 401. In addition, the inhibition in experiment [1] is -1.8% (inactive); in experiment [3], -45.2% (inactive); in experiment [7] it was 22.3% (inactive); in experiment [8], 34.2% (inactive). For the same molecule, in experiment [2], the inhibition of aggregation is 1.8% (inactive). In addition, the values for the nuclei count in experiment [2] and in experiment [3] were 112% and 153%, respectively. In addition, in experiment [4], the fluorescence slope was -0.336 (inactive). Further, in experiment [5], the NADPH fluorescence slope was 9.8e-06 (inactive). Also, the slope in experiment [6] is 0.004 (inactive).
With `O=C(O)COc1ccc(S(=O)(=O)NCCc2ccccc2)cc1`, the cell count in experiment [1] came to 596. In addition, the inhibition is -0.8% (inactive) in experiment [1], -54.3% (inactive) in experiment [3], 13% (inactive) in experiment [7] and 24.1% (inactive) in experiment [8]. In addition, the inhibition of aggregation in experiment [2] was 20.5% (inactive). Further, the nuclei count was 81.4% in experiment [2] and 119% in experiment [3]. Also, the fluorescence slope in experiment [4] is -0.543 (inactive). Besides, the NADPH fluorescence slope in experiment [5] was -6.9e-05 (inactive). Moreover, in experiment [6], the slope is 0.00764 (inactive).
On to `CCc1ccc(NC(=O)CS(=O)CC(=O)NCC2OCCc3ccccc32)cc1` (centres undefined), for which the cell count in experiment [1] turned out to be 698. Besides, the inhibition is -4.5% (inactive) in experiment [1], -119% (inactive) in experiment [3], 9.39% (inactive) in experiment [7] and 13.4% (inactive) in experiment [8]. Further, in experiment [2], the inhibition of aggregation was 6.4% (inactive). In addition, the figures for the nuclei count in experiment [2] and in experiment [3] were 102% and 114%, respectively. Further, the fluorescence slope in experiment [4] was -0.415 (inactive). Further, in experiment [5], the NADPH fluorescence slope was -3.6e-05 (inactive). Besides, the slope in experiment [6] is 0.00515 (inactive).
For the molecule `Cc1cc(Nc2ccccc2)n(-c2ccccc2)n1`, the cell count in experiment [1] stood at 329. Moreover, the inhibition in experiment [1] was -3.3% (inactive); in experiment [3], -44.7% (inactive); in experiment [7], -15% (inactive); in experiment [8], -36.8% (inactive). Also, the inhibition of aggregation in experiment [2] was 27.4% (inactive). Further, the nuclei count was 114% in experiment [2] and 128% in experiment [3]. Moreover, the fluorescence slope in experiment [4] is -0.499 (inactive). For the same molecule, the NADPH fluorescence slope in experiment [5] is -2.4e-05 (inactive). Besides, in experiment [6], the slope is 0.00371 (inactive).
Regarding `C=CCOC(=O)C1=C(C)OC(N)=C(C#N)C1c1ccc2c(c1)OCO2` (centres undefined), the cell count in experiment [1] turned out to be 229. Moreover, the inhibition is 13.4% (inactive) in experiment [1], 9.6% (inactive) in experiment [3], -2.6% (inactive) in experiment [7] and 7.38% (inactive) in experiment [8]. Moreover, the inhibition of aggregation in experiment [2] was -3% (inactive). Moreover, the nuclei count in experiment [2] came to 90.4%; in experiment [3] it was 136%. The fluorescence slope in experiment [4] was -0.602 (inactive). Moreover, the NADPH fluorescence slope in experiment [5] is -3.1e-05 (inactive). Besides, in experiment [6], the slope was 0.00567 (inactive).
In the case of `CCOc1cccc(OCCCCn2ccnc2)c1`, the cell count in experiment [1] turned out to be 339. In addition, the inhibition in experiment [1] is -3.1% (inactive); in experiment [3], -124% (inactive); in experiment [7] it was 9.17% (inactive); in experiment [8] it was 21.4% (inactive). Further, the inhibition of aggregation in experiment [2] is -7.7% (inactive). The nuclei count in experiment [2] came out at 99%; in experiment [3], 114%. Also, the fluorescence slope in experiment [4] was -0.36 (inactive). In experiment [5], the NADPH fluorescence slope is 5e-05 (inactive). In addition, the slope in experiment [6] is 0.00579 (inactive).
For `COc1ccc(C(=O)Oc2c(CN3CCOCC3)cc(Cl)c3cccnc23)cc1OC`, in experiment [1], the cell count is 601. Also, the inhibition was -2.4% (inactive) in experiment [1], -53.1% (inactive) in experiment [3], -3.08% (inactive) in experiment [7] and 30.9% (inactive) in experiment [8]. In addition, the inhibition of aggregation in experiment [2] is -3.9% (inactive). Besides, the results for the nuclei count in experiment [2] and in experiment [3] were 100% and 111%, respectively. For the same molecule, the fluorescence slope in experiment [4] was -0.533 (inactive). Moreover, the NADPH fluorescence slope in experiment [5] is -2.5e-05 (inactive). Further, the slope in experiment [6] is 0.00812 (inactive).
On to `C=CCc1cc(OC)ccc1OCC(O)CN1CCN(c2ccc(OC)cc2)CC1` (centres undefined), for which the cell count in experiment [1] stood at 402. Besides, the inhibition in experiment [1] was 2.5% (inactive); in experiment [3], -16.2% (inactive); in experiment [7] it was 12.2% (inactive); in experiment [8] it was 22.6% (inactive). Moreover, in experiment [2], the inhibition of aggregation is 1.9% (inactive). Besides, the nuclei count in experiment [2] was 105%; in experiment [3], 106%. Further, in experiment [4], the fluorescence slope is -0.629 (inactive). Also, the NADPH fluorescence slope in experiment [5] was 7.7e-07 (inactive). The slope in experiment [6] was 0.00605 (inactive).
On to `CCN(C(=O)c1cn(C)c(=O)c2cc(OC)c(OC)cc12)c1ccccc1C`, for which the cell count in experiment [1] is 175. Moreover, the inhibition in experiment [1] was 0.3% (inactive); in experiment [3], -21.1% (inactive); in experiment [7], 0.738% (inactive); in experiment [8] it was 16.5% (inactive). Besides, the inhibition of aggregation in experiment [2] was 12.8% (inactive). For the same molecule, the nuclei count in experiment [2] is 94.1%; in experiment [3] it was 114%. Moreover, in experiment [4], the fluorescence slope is -0.59 (inactive). The NADPH fluorescence slope in experiment [5] is -2.6e-05 (inactive). Besides, in experiment [6], the slope is 0.00574 (inactive).
Take `CCN1C(=O)CC(N2CCC(Nc3ccc(F)cc3)CC2)C1=O` (centres undefined): the cell count in experiment [1] stood at 559. For the same molecule, the inhibition in experiment [1] was -9.7% (inactive); in experiment [3], -72% (inactive); in experiment [7], -4.21% (inactive); in experiment [8] it was -6.01% (inactive). In addition, the inhibition of aggregation in experiment [2] is 6.4% (inactive). Besides, the nuclei count came to 57.1% in experiment [2] and 94.1% in experiment [3]. Besides, in experiment [4], the fluorescence slope is -0.541 (inactive). In experiment [5], the NADPH fluorescence slope is 6.8e-06 (inactive). Besides, the slope in experiment [6] is 0.00599 (inactive).
